# Measured values reported in PubChem BioAssay (NCI).
# Compounds without any hit were thinned out: in the full panel of roughly 83,000, 20% have a hit.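 48-hour exposure, single concentration, 96-well plates; percent growth endpoint where 0 means no net growth. Active: below 10.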 Calls of active or inactive are those of the source.
# System: HL-60(TB) leukemia
# Test: NCI-60 one-dose screen, 48 h (100 = growth as untreated, 0 = no growth, -100 = all killed)
# Settings: 10 µM unless noted
row,SMILES,growth
1,Cc1noc2c(Cc3ccccc3)nn(CC(=O)N/N=C/c3ccc(F)cc3)c(=O)c12,93.2% (inactive)
2,COc1ccc(C(=O)/C=C/c2cc(C(F)(F)F)cc(C(F)(F)F)c2)cc1S(N)(=O)=O,2.43% (active)
3,O=C(Nc1cccc(C(F)(F)F)c1)c1cncc(C#Cc2cnc3cccnn23)c1,29.9% (inactive)
4,COc1ccc(OC)c(-c2cc(-c3c[nH]c4ccccc34)nc(N)c2C#N)c1,-32.2% (active)
